Results taken from PubChem BioAssay (NCI).
Values joined by “and” are separate entries in the source; they are usually repeats but may differ in a detail not shown here. Identical values can stand only once. This is part of a sample that, as a whole, favours compounds with a hit. Of some 83,000 tested, about 20% had one in any assay.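 Compound tested at a single concentration for 48 hours in 96-well plates; a percent growth value below 10 was scored as active.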 Active and inactive are the calls of the source.

Experiments:
Test in all cases: NCI-60 one-dose screen, 48 h (100 = growth as untreated, 0 = no growth, -100 = all killed)
SR leukemia = conditions: 10 µM unless noted
RPMI-8226 leukemia = tested on: RPMI-8226 leukemia
OVCAR-8 ovarian = tested on: OVCAR-8 ovarian
OVCAR-5 ovarian = tested on: OVCAR-5 ovarian
OVCAR-4 ovarian = tested on: OVCAR-4 ovarian
SK-OV-3 ovarian = tested on: SK-OV-3 ovarian
IGROV1 ovarian = tested on: IGROV1 ovarian
OVCAR-3 ovarian = tested on: OVCAR-3 ovarian
HS 578T breast = conditions: 10 µM unless noted
NCI/ADR-RES ovarian = tested on: NCI/ADR-RES ovarian

Measured: growth

Cc1cc(O)c(C(C)C)cc1N
inactive: SR leukemia 97.1% and 115% | RPMI-8226 leukemia; 10 µM unless noted 84.3% and 92.6% | OVCAR-8 ovarian; 10 µM unless noted 99.3% and 106% | OVCAR-5 ovarian; 10 µM unless noted 101% and 103% | OVCAR-4 ovarian; 10 µM unless noted 84.5% | SK-OV-3 ovarian; 10 µM unless noted 100% | IGROV1 ovarian; 10 µM unless noted 103% and 114% | OVCAR-3 ovarian; 10 µM unless noted 76.6% and 116% | HS 578T breast 120% and 99.7% | NCI/ADR-RES ovarian; 10 µM unless noted 102% and 98.8%

CCc1ccccc1-n1c(N)c(C#N)c(-c2ccc(OC)c(OC)c2)c(C#N)c1=O
inactive: SR leukemia 83% [100 µM] | RPMI-8226 leukemia; 10 µM 112% | RPMI-8226 leukemia; 100 µM 87.7% | OVCAR-8 ovarian; 10 µM 109% | OVCAR-5 ovarian; 10 µM 107% | OVCAR-5 ovarian; 100 µM 48.6% | OVCAR-4 ovarian; 10 µM 113% | OVCAR-4 ovarian; 100 µM 28% | SK-OV-3 ovarian; 10 µM 111% | IGROV1 ovarian; 10 µM 107% | IGROV1 ovarian; 100 µM 22.2% | OVCAR-3 ovarian; 10 µM 113% | OVCAR-3 ovarian; 100 µM 13.4% | NCI/ADR-RES ovarian; 10 µM 111% | NCI/ADR-RES ovarian; 100 µM 22.1%
active: OVCAR-8 ovarian; 100 µM -24.4% | SK-OV-3 ovarian; 100 µM -20.7%

OCCN1CCN(CCO)CC1
inactive: SR leukemia 99.5% and 117% and 98.8% | RPMI-8226 leukemia; 10 µM unless noted 100% and 95.5% | OVCAR-8 ovarian; 10 µM unless noted 101% and 97.4% | OVCAR-5 ovarian; 10 µM unless noted 111% and 91.2% and 105% | OVCAR-4 ovarian; 10 µM unless noted 124% and 97.7% | SK-OV-3 ovarian; 10 µM unless noted 104% and 106% and 109% | IGROV1 ovarian; 10 µM unless noted 113% and 90.8% and 112% | OVCAR-3 ovarian; 10 µM unless noted 119% and 108% and 109% | HS 578T breast 106% and 98.7% and 112% | NCI/ADR-RES ovarian; 10 µM unless noted 100% and 94% and 120%

Clc1ccc(NC(Nc2ccc(Cl)cc2)C(Cl)(Cl)Cl)cc1
inactive: SR leukemia 99.4% | RPMI-8226 leukemia; 10 µM unless noted 95.9% | OVCAR-8 ovarian; 10 µM unless noted 93.6% and 107% | OVCAR-5 ovarian; 10 µM unless noted 79.9% and 100% | OVCAR-4 ovarian; 10 µM unless noted 82.4% and 118% | SK-OV-3 ovarian; 10 µM unless noted 100% and 98% | IGROV1 ovarian; 10 µM unless noted 75.3% and 103% | OVCAR-3 ovarian; 10 µM unless noted 89% and 102% | HS 578T breast 109% | NCI/ADR-RES ovarian; 10 µM unless noted 61.5% and 99.4%

O=C1OC2(c3ccccc31)c1ccc(O)c(O)c1Oc1c2ccc(O)c1O
-17.7% (active) and 101% (inactive): SR leukemia
inactive: RPMI-8226 leukemia; 10 µM unless noted 113% and 109% | OVCAR-8 ovarian; 10 µM unless noted 107% | OVCAR-5 ovarian; 10 µM unless noted 92.1% and 115% | OVCAR-4 ovarian; 10 µM unless noted 89.7% and 108% | SK-OV-3 ovarian; 10 µM unless noted 106% and 98.8% | IGROV1 ovarian; 10 µM unless noted 117% and 124% | OVCAR-3 ovarian; 10 µM unless noted 98.7% and 107% | HS 578T breast 112% and 132% | NCI/ADR-RES ovarian; 10 µM unless noted 107% and 104%

Cc1cc(C)c(N)c(Br)c1
inactive: SR leukemia 98.8% and 100% | RPMI-8226 leukemia; 10 µM unless noted 100% and 96.7% | OVCAR-8 ovarian; 10 µM unless noted 123% and 106% | OVCAR-5 ovarian; 10 µM unless noted 101% and 78.3% | OVCAR-4 ovarian; 10 µM unless noted 107% and 88.6% | SK-OV-3 ovarian; 10 µM unless noted 102% and 96% | IGROV1 ovarian; 10 µM unless noted 97.1% and 97.7% | OVCAR-3 ovarian; 10 µM unless noted 117% and 96.8% | HS 578T breast 121% and 93.6% | NCI/ADR-RES ovarian; 10 µM unless noted 113% and 69.2%

CCOC(=O)Nc1nc2ccccc2[nH]1
122% (inactive) and 1.16% (active): OVCAR-3 ovarian; 10 µM unless noted
97.3% (inactive) and -1.09% (active): RPMI-8226 leukemia; 10 µM unless noted
inactive: SR leukemia 98.9% | OVCAR-8 ovarian; 10 µM unless noted 97.7% and 50.6% | OVCAR-5 ovarian; 10 µM unless noted 109% and 58.4% | OVCAR-4 ovarian; 10 µM unless noted 111% and 83% | SK-OV-3 ovarian; 10 µM unless noted 103% and 31.1% | IGROV1 ovarian; 10 µM unless noted 114% and 39.3% | HS 578T breast 11.2%
104% (inactive) and 3.49% (active): NCI/ADR-RES ovarian; 10 µM unless noted

O=C1c2c(O)cc(O)cc2OC(c2ccc(O)c(O)c2)C1O (stereo unspecified)
inactive: SR leukemia 101% | RPMI-8226 leukemia; 10 µM unless noted 99.5% | OVCAR-8 ovarian; 10 µM unless noted 99.1% | OVCAR-5 ovarian; 10 µM unless noted 104% | OVCAR-4 ovarian; 10 µM unless noted 113% | SK-OV-3 ovarian; 10 µM unless noted 109% | IGROV1 ovarian; 10 µM unless noted 126% | OVCAR-3 ovarian; 10 µM unless noted 123% | HS 578T breast 109%

Nc1ccc2[nH]c(-c3ccccc3)cc(=O)c2c1
active: SR leukemia 4.32%
inactive: RPMI-8226 leukemia; 10 µM unless noted 86.1% | OVCAR-8 ovarian; 10 µM unless noted 97.4% | OVCAR-5 ovarian; 10 µM unless noted 94.8% | OVCAR-4 ovarian; 10 µM unless noted 111% | SK-OV-3 ovarian; 10 µM unless noted 98.1% | IGROV1 ovarian; 10 µM unless noted 95.5% | OVCAR-3 ovarian; 10 µM unless noted 64.3% | HS 578T breast 107% | NCI/ADR-RES ovarian; 10 µM unless noted 70.5%
